# Inconclusive results are not listed. Activity calls are given as the source filed them. How the source made its calls, unless noted: active means hit-call score of the fitted dose curve at least 0.9, where 1 is the maximum; inconclusive means response in the unintended direction; inactive means score below 0.9.
# Assays:
# [1] = molecular target: rat Vasopressin 1 Receptor (V1), Avpr1a (gene 25107) (UniProt P30560); experiment: NVS_GPCR_rV1: NovaScreen (NVS) G Protein-Coupled Receptor Assay for rat Vasopressin 1 Receptor (V1) (AID 2283316)
# Procedure, shortened: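 Radioligand binding on rat liver membranes, 1.5 h incubation, filter-based scintillation counting. Single 25 uM screen in duplicate; chemicals meeting threshold (e.g. 30% inhibition) run in concentration-response up to 50 uM.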
# [2] = molecular target: bovine Gamma-Aminobutyric Acid Type A Receptor BDZ, alpha 5 site (GABARa5), GABRA5 (gene 523515) (UniProt Q08E50); experiment: NVS_LGIC_bGABARa5: NovaScreen (NVS) Ligand-Gated Ion Channel Assay for bovine Gamma-Aminobutyric Acid Type A Receptor BDZ, alpha 5 site (GABARa5) (AID 2283323)
# Procedure, shortened: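 Radioligand competitive displacement binding on bovine hippocampal membranes, read 1 hr after dosing by filter-based scintillation counting. Primary screen at 25 uM in duplicate; actives (e.g. ≥30% inhibition) then run in concentration-response up to 50 uM.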
# [3] = molecular target: Glutamate receptor ionotropic, kainate 1 (Rattus norvegicus) (UniProt P22756); experiment: NVS_IC_rKAR: NovaScreen (NVS) Ion Channel Assay for rat Kainic Acid Receptors (KAR) (AID 2283334; active means hit-call score of the fitted dose curve at least 0.9, where 1 is the maximum; inactive means score below 0.9)
# Procedure, shortened: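 Radioligand displacement binding using rat forebrain membranes, 1 h incubation, filter-based scintillation counting. Screened in duplicate at 25 uM, with actives retested in concentration-response up to 50 uM; fitted against DMSO.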
# [4] = NVS_IC_rCaBTZCHL: NovaScreen (NVS) Ion Channel Assay for Calcium Channel, Type L, Benzothiazepine Site (CaBTZCHL) (AID 2283337)
# Procedure, shortened: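 Radioligand displacement at the benzothiazepine site using rat cortical membranes; bound label measured by filtration and scintillation counting 1.5 h after dosing. Single-point 25 uM in duplicate, then concentration series; DMSO baseline.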
# [5] = molecular target: Sodium channel protein type 1 subunit alpha (Rattus norvegicus) (UniProt P04774); experiment: NVS_IC_rNaCh_site2: NovaScreen (NVS) Ion Channel Assay for rat Sodium Channel, Site 2 (NaCh) (AID 2283322);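 further: hit means loss of radioligand binding signal relative to DMSO so AC50 marks displacement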
# Procedure, shortened: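 Membranes: rat forebrain. Format: competitive radioligand displacement, filter separation, scintillation readout, 1 h exposure. Primary screen in duplicate at 25 uM; actives retested in concentration series.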
# [6] = molecular target: rat Neonicotinoid receptor (NNR), Chrna7 (gene 25302) (UniProt Q05941); experiment: NVS_LGIC_rNNR_BungSens: NovaScreen (NVS) Ligand-Gated Ion Channel Assay for rat Neonicotinoid receptor (NNR) (AID 2283315)
# Procedure, shortened: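 Radioligand displacement binding on rat cortical membranes, 2.5 h incubation, filtration and scintillation counting. Loss of specific binding fitted relative to DMSO.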
# [7] = molecular target: rat Gamma-Aminobutyric Acid Type A Receptor, Non-Selective (GABAR-NonSelective), Gabra1 (gene 29705) (UniProt P62813); experiment: NVS_LGIC_rGABAR_NonSelective: NovaScreen (NVS) Ligand-Gated Ion Channel Assay for rat Gamma-Aminobutyric Acid Type A Receptor, Non-Selective (GABAR-NonSelective) (AID 2283326)
# Procedure, shortened: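 Radioligand displacement on rat whole-brain extract, 1 h, filter scintillation readout; signal loss fitted versus DMSO. Primary screen in duplicate at 25 uM; hits (e.g. ≥30% inhibition) retested in concentration-response up to 50 uM.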
# [8] = molecular target: rat Peripheral-type Benzodiazepine Receptor (PBR), Tspo (gene 24230) (UniProt P16257); experiment: NVS_MP_rPBR: NovaScreen (NVS) Membrane Protein Assay for rat Peripheral-type Benzodiazepine Receptor (PBR) (AID 2283335)
# Procedure, shortened: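 Rat kidney membranes; radioligand binding with displacement, filter-based scintillation counting, 1 h incubation. Primary screen in duplicate at 25 uM, actives followed in concentration series; loss of binding vs DMSO.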
# [9] = NVS_IC_rCaDHPRCh_L: NovaScreen (NVS) Ion Channel Assay for rat Calcium Channel, Type L, Dihydropyridine Site (CaDHPRCh_L) (AID 2283320)
# Procedure, shortened: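 Radioligand binding to dihydropyridine site on rat cortical membranes, filter-based scintillation counting, 1 h after dosing. Screened in duplicate at 25 uM; actives rerun in concentration-response up to 50 uM. Loss of signal versus DMSO baseline.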
# [10] = molecular target: human Serotonin, 5-Hydroxytryptamine Receptor 3 (5HT3), HTR3A (gene 3359) (UniProt P46098); experiment: NVS_LGIC_h5HT3: NovaScreen (NVS) Ligand-Gated Ion Channel Assay for human Serotonin, 5-Hydroxytryptamine Receptor 3 (5HT3) (AID 2283325)
# Procedure, shortened: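 Radioligand displacement binding to human 5-HT3 from HEK293 membranes, read by filter-based scintillation counting after 1 h. Screen at 25 uM in duplicate; chemicals passing threshold were retested in concentration-response up to 50 uM.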
# [11] = molecular target: Voltage-gated inwardly rectifying potassium channel KCNH2 (Homo sapiens) (UniProt Q12809); experiment: NVS_IC_hKhERGCh: NovaScreen (NVS) Ion Channel Assay for human Potassium Channel ERG (KhERGCh) (AID 2283333)
# Procedure, shortened: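 Cell-free radioligand competition binding on hERG protein extracted from CHO cells, read by filter-based scintillation counting 0.75 h after dosing. Primary screen at 25 uM in duplicate, actives followed in concentration series. Signal loss fitted versus DMSO.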
# [12] = molecular target: rat Glutamate, AMPA Site (AMPA), Gria1 (gene 50592) (UniProt P19490); experiment: NVS_LGIC_rAMPA: NovaScreen (NVS) Ligand-Gated Ion Channel Assay for rat Glutamate, AMPA Site (AMPA) (AID 2283324)
# Procedure, shortened: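 Rat forebrain membranes; radioligand binding read 1 h after dosing by filtration and scintillation counting. Duplicate single-point screen at 25 uM, then concentration-response to 50 uM for threshold hits (e.g. 30% inhibition); loss of signal vs DMSO.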
# [13] = molecular target: human Constitutive Androstane Receptor (CAR), NR1I3 (gene 9970) (UniProt Q14994); experiment: NVS_NR_hCAR_Agonist: NovaScreen (NVS) Nuclear Receptor Binding Assay for human Constitutive Androstane Receptor Agonism (CAR) (AID 2283328)
# Procedure, shortened: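 Cell-free TR-FRET binding readout with extracted human CAR protein, read 1 h after dosing. Gain of signal fitted against DMSO baseline. Single-concentration duplicates at 25 uM, then concentration-response up to 50 uM for actives.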
# [14] = molecular target: Small conductance calcium-activated potassium channel protein 1 (Rattus norvegicus) (UniProt P70606); experiment: NVS_IC_rKCaCh: NovaScreen (NVS) Ion Channel Assay for rat Potassium Channel, Ca2+ Act., VI (KCaCh) (AID 2283336)
# Procedure, shortened: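 Radioligand binding to rat forebrain membranes, cell-free, read 1 hour after dosing by filter-based scintillation counting. Compounds first run in duplicate at 25 uM, actives then in concentration series; loss of signal vs DMSO indicates displacement.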
# bovine Gamma-Aminobutyric Acid Type A Receptor BDZ, alpha 5 site (GABARa5), GABRA5 (gene 523515), sequence (Q08E50 whole entry, looked up): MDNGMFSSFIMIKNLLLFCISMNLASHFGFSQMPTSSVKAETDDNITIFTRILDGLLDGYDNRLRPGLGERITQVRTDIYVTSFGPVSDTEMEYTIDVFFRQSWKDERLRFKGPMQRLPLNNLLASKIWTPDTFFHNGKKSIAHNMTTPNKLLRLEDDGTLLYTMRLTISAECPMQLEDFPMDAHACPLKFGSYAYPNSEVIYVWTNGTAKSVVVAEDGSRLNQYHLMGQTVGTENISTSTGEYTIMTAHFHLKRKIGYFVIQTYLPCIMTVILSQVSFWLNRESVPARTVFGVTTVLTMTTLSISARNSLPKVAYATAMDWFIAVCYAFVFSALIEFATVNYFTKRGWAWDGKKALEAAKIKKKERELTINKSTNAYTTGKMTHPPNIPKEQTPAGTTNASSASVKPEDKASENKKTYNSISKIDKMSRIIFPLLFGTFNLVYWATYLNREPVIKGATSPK
# Small conductance calcium-activated potassium channel protein 1 (Rattus norvegicus), sequence (P70606 whole entry, looked up): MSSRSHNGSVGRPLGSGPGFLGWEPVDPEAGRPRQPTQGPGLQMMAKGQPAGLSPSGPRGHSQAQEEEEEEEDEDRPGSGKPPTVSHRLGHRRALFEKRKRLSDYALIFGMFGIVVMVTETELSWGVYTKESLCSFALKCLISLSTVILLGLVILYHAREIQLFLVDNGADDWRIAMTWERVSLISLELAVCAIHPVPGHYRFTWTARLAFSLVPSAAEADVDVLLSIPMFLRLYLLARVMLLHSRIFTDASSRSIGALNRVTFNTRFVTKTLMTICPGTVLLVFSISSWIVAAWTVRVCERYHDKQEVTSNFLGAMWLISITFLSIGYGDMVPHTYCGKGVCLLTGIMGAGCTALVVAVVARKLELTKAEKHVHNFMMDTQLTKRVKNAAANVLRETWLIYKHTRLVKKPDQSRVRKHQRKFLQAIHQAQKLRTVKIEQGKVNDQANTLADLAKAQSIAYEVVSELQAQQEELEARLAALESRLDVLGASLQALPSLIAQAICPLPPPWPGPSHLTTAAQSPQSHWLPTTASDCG
# rat Neonicotinoid receptor (NNR), Chrna7 (gene 25302), sequence (Q05941 whole entry, looked up): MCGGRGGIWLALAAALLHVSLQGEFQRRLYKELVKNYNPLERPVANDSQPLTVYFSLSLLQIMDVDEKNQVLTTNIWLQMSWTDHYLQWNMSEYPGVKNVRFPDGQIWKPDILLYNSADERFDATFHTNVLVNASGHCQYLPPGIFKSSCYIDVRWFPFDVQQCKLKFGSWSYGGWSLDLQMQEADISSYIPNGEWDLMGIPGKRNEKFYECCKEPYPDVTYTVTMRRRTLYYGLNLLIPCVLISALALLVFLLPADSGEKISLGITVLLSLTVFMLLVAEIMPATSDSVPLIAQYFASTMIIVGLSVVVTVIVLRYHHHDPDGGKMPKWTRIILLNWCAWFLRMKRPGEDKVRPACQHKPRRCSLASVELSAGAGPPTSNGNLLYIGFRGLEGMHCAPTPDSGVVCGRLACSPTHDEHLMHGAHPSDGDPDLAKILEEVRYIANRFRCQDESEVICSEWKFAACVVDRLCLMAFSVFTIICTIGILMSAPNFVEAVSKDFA
# rat Gamma-Aminobutyric Acid Type A Receptor, Non-Selective (GABAR-NonSelective), Gabra1 (gene 29705), sequence (P62813 whole entry, looked up): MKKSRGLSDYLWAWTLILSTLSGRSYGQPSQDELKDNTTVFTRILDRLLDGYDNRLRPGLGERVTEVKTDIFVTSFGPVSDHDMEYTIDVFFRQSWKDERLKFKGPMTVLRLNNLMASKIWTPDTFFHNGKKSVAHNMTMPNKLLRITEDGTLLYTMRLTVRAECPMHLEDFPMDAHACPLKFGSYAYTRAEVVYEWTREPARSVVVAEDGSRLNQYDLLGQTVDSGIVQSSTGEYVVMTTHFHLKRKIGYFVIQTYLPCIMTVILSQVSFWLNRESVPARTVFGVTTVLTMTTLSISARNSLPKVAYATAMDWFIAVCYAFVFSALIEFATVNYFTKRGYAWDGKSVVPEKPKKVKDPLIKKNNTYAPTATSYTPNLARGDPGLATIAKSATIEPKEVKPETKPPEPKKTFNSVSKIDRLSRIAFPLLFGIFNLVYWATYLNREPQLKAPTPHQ
# rat Glutamate, AMPA Site (AMPA), Gria1 (gene 50592), sequence (P19490 whole entry, looked up): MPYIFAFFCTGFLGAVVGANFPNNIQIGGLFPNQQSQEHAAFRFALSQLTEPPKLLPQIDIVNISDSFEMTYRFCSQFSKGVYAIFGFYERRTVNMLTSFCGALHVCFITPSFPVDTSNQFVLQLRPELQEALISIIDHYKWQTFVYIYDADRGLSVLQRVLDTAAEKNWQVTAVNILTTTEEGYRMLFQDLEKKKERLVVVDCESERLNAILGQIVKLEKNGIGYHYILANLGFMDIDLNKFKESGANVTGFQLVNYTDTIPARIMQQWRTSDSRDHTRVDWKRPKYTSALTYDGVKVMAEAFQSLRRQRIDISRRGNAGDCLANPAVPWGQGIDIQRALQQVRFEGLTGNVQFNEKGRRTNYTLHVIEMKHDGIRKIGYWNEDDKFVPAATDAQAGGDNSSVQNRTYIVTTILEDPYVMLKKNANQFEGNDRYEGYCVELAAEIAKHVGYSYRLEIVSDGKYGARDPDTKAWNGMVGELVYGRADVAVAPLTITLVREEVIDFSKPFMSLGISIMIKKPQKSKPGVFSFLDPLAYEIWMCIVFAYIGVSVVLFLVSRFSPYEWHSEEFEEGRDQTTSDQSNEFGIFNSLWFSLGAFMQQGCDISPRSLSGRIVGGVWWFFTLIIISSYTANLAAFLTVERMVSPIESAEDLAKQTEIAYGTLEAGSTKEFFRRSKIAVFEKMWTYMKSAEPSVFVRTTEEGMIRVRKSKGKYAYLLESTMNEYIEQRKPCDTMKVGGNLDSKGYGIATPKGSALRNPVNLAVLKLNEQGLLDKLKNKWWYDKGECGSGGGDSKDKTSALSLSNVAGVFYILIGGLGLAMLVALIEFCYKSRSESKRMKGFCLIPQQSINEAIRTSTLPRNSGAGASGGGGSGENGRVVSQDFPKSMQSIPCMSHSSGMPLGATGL
# human Constitutive Androstane Receptor (CAR), NR1I3 (gene 9970), sequence (Q14994 whole entry, looked up): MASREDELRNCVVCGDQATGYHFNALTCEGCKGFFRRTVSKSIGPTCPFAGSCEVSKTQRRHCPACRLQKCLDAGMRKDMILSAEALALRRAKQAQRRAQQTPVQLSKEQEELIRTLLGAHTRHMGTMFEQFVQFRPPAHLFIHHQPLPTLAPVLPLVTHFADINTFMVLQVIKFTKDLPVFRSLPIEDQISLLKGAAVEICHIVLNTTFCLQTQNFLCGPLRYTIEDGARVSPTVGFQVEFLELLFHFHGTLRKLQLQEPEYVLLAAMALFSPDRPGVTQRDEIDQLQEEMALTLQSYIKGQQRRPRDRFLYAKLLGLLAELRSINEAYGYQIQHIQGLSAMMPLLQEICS
# rat Vasopressin 1 Receptor (V1), Avpr1a (gene 25107), sequence (P30560 whole entry, looked up): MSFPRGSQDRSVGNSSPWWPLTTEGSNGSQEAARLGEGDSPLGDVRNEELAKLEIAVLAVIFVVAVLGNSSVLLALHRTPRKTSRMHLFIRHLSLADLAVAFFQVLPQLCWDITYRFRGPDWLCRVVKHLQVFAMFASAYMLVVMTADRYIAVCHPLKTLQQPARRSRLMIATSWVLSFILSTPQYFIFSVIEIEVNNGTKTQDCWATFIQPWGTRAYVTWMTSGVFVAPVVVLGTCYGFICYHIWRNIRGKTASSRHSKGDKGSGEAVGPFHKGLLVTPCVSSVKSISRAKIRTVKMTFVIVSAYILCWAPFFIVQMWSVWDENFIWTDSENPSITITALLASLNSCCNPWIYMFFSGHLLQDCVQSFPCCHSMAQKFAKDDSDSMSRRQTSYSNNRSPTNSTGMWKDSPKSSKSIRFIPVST
# human Serotonin, 5-Hydroxytryptamine Receptor 3 (5HT3), HTR3A (gene 3359), sequence (P46098 whole entry, looked up): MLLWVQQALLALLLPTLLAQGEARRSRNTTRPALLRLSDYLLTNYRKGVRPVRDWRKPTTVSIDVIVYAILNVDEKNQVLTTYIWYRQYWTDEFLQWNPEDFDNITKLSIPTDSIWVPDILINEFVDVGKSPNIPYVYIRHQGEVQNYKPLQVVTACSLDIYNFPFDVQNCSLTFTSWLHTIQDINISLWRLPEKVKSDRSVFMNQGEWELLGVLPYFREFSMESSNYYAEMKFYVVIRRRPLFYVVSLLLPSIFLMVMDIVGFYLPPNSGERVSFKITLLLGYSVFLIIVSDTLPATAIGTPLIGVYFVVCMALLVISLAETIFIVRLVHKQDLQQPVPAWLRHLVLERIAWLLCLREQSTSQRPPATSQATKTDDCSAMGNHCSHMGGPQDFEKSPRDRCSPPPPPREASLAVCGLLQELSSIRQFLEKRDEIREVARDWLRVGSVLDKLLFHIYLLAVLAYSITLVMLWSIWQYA
# rat Peripheral-type Benzodiazepine Receptor (PBR), Tspo (gene 24230), sequence (P16257 whole entry, looked up): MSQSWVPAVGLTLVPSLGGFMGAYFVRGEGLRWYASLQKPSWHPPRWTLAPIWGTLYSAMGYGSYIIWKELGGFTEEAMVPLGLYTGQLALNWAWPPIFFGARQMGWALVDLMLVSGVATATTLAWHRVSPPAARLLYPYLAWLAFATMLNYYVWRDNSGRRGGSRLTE
smiles,measurement,setting,value
CCC(C)N(C)C(=O)c1cc2ccccc2c(-c2ccccc2Cl)n1 (stereo unspecified),AC50,[1],7.4 µM (active)
same,outcome,[2],inactive
same,outcome,[3],inactive
same,AC50,[4],9.12 µM (active)
CCCCCCCCCC[N+](C)(C)[O-],AC50,[5],19.1 µM (active)
O=C(O)c1cccnc1,outcome,[6],inactive
CCc1nc(N)nc(N)c1-c1ccc(Cl)cc1,AC50,[6],10.4 µM (active)
same,AC50,[5],3.65 µM (active)
same,AC50,[7],0.0648 µM (active)
same,outcome,[8],inactive
same,AC50,[4],8.32 µM (active)
O=C1NC(=O)C(c2ccccc2)(c2ccccc2)N1,outcome,[5],inactive
CSc1ccc(Oc2ccc(S(N)(=O)=O)cc2CN(C)C)cc1C,AC50,[9],8.08 µM (active)
same,AC50,[5],13.5 µM (active)
same,outcome,[10],inactive
same,AC50,[7],10.3 µM (active)
same,outcome,[11],inactive
same,AC50,[4],10.1 µM (active)
Cn1cnc2c1c(=O)[nH]c(=O)n2C,outcome,[5],inactive
COc1ccc(C(=O)Nc2nc3ccccc3c(NCc3ccccc3)c2C#N)cc1,outcome,[2],inactive
O=Cc1ccccc1C=O,AC50,[12],13.5 µM (active)
CC(C)NCC(O)c1ccc(O)c(O)c1 (stereo unspecified),outcome,[12],inactive
CC(C)OC(=O)C(C)(C)Oc1ccc(C(=O)c2ccc(Cl)cc2)cc1,outcome,[13],inactive
O=C1OC(c2ccc(O)cc2)(c2ccc(O)cc2)c2ccccc21,outcome,[14],inactive
c1ccc2occc2c1,outcome,[14],inactive
O=C(O)c1[nH]n(-c2ccc(S(=O)(=O)O)cc2)c(=O)c1N=Nc1ccc(S(=O)(=O)O)cc1,AC50,[4],10.4 µM (active)

# Reference: PubChem BioAssay (EPA / NIEHS)
